Test [1] concerns Vero E6 infected with SARS-CoV-2. The test is described as follows: morphology score (similarity to uninfected cells); higher = more like uninfected cells. The following applies: 24 h.
Test [2] shares this test system. The test is described as follows: SARS-CoV-2 infection rate relative to infected DMSO; higher = more infection, active = 60 or less. The settings on record: 24 h.

Structures are written as SMILES.

In the case of `c1ccc2c(c1)sc1ccccc12` [dibenzothiophene] (10 µM), in test [1], the morphology score turned out to be 0.0443. For the same molecule, the SARS-CoV-2 infection rate in test [2] is 105% (inactive).
The molecule `N=C(N)NCCC[C@H](NC(=O)c1sccc1NS(=O)(=O)c1cccc2nsnc12)C(=O)O` (10 µM) registered a morphology score in test [1] of 0.0108. Further, the SARS-CoV-2 infection rate in test [2] is 108% (inactive).
Taken in the same sequence, the figures for `Cc1ccc(O)c(N=Nc2ccccc2)n1` (10 µM) were 0.26 and 81% (inactive).
Taken in the same sequence, the figures for `Cc1cn(C[C@H](N)C(=O)O)c(=O)n(Cc2ccsc2C(=O)O)c1=O` (10 µM) were -0.0699 and 96.5% (inactive).
Take `CN1CCc2nc(C(=O)N[C@@H]3C[C@@H](C(=O)N(C)C)CC[C@@H]3NC(=O)C(=O)Nc3ccc(Cl)cn3)sc2C1` [edoxaban] (10 µM): in test [1], the morphology score was found to be 0.0662. Further, in test [2], the SARS-CoV-2 infection rate is 94.5% (inactive).
Molecule `CC(=O)N1CCC(NC(=O)c2ccc(F)cc2)CC1` (10 µM) showed a morphology score in test [1] of 0.0529. Moreover, the SARS-CoV-2 infection rate in test [2] is 110% (inactive).
For `CC[C@H](C)n1cc(C)c2c(C(=O)NCc3c(C)cc(C)[nH]c3=O)cc(-c3ccc(N4CCNCC4)nc3)cc21` (10 µM), in that order: -0.212 and 109% (inactive).
As for `NCC(O)(CS(=O)(=O)O)c1ccc(Cl)cc1` (stereo unspecified) [2-hydroxysaclofen] (10 µM), the morphology score in test [1] was found to be 0.266. For the same molecule, in test [2], the SARS-CoV-2 infection rate is 84.5% (inactive).
Taken in the same sequence, the figures for `C[C@@H](Oc1ccc(Cl)cc1)c1ccnc2ncnn12` (10 µM) were -0.0401 and 112% (inactive).
For `O=C(Nc1ccc(N2CCC(C(=O)N3CCOCC3)CC2)cc1)c1cnc(Oc2ccccc2)nc1` (10 µM), in that order: -0.02 and 114% (inactive).
For `CC(=O)Nc1c(I)cc(I)c(C(=O)O)c1I` [acetriazoic-acid] (10 µM), in that order: 0.138 and 112% (inactive).
`NS(=O)(=O)c1ccc(C(=O)O)cc1` [carzenide] (10 µM): the morphology score in test [1] turned out to be 0.174. In test [2], the SARS-CoV-2 infection rate was 102% (inactive).
Taken in the same sequence, the figures for `N#Cc1ccc(C(c2ccc(C#N)cc2)n2cncn2)cc1` [letrozole] (10 µM) were 0.138 and 102% (inactive).
Taken in the same sequence, the figures for `COc1cc([C@@H]2c3cc4c(cc3[C@@H](O[C@@H]3O[C@@H]5CO[C@@H](C)O[C@H]5[C@H](O)[C@H]3O)[C@H]3COC(=O)[C@H]23)OCO4)cc(OC)c1OP(=O)(O)O` [etoposide-phosphate] (10 µM) were 0.101 and 94.5% (inactive).
Taken in the same sequence, the figures for `O=C(O)c1ccccc1-c1ccc(C(F)(F)F)cc1` [xenalipin] (10 µM) were 0.0335 and 102% (inactive).
Take `CC(C)(Cc1c[nH]c2ccc(Cl)cc12)NCCOc1ccccc1OCC1CC1` (0.833333 µM): in test [1], the morphology score turned out to be 0.193. Further, the SARS-CoV-2 infection rate in test [2] was 110% (inactive).
`O=C(NCc1cccc(O)c1)Nc1nc(-c2ccncc2)cs1` (10 µM): in test [1], the morphology score was determined as 0.392. The SARS-CoV-2 infection rate in test [2] is 97.8% (inactive).
For `Nc1ccc(S(=O)(=O)NC(=O)c2ccccc2)cc1` [sulfabenzamide] (10 µM), in that order: 0.0893 and 106% (inactive).
`CC(C)n1c(/C=C/[C@@H](O)C[C@@H](O)CC(=O)O)c(-c2ccc(F)cc2)c2ccccc21` [fluvastatin] (0.833333 µM) registered a morphology score in test [1] of -0.082. Further, the SARS-CoV-2 infection rate in test [2] was 115% (inactive).
For `CN(c1ccccc1CNc1nc(Nc2ccc3c(c2)CC(=O)N3)ncc1C(F)(F)F)S(C)(=O)=O` (10 µM), in that order: 0.0447 and 114% (inactive).
Taken in the same sequence, the figures for `NCCCCCNCC12CC3CC(CC(C3)C1)C2` (10 µM) were 0.229 and 97.5% (inactive).
For `CCC(CO)(C(=O)OC1CC2CCC(C1)[N+]2(C)C)c1ccccc1` (stereo unspecified) [troventol] (10 µM), in that order: -0.023 and 106% (inactive).
`CNC(=O)c1nn(C)c2c1C(C)(C)Cc1cnc(Nc3ccc(N4CCN(C)CC4)cc3)nc1-2` (10 µM): the morphology score in test [1] was -0.142. Besides, the SARS-CoV-2 infection rate in test [2] was 112% (inactive).
`CN1CCN(C2=Cc3ccccc3Oc3ccc(Cl)cc32)CC1` (10 µM) came in with a morphology score in test [1] of 0.217. In test [2], the SARS-CoV-2 infection rate is 106% (inactive).
For `CC(C)Cc1ccc(C(C)C(=O)NO)cc1` (stereo unspecified) [ibuproxam] (10 µM), in that order: 0.234 and 93.5% (inactive).
On to `C[C@]12CC[C@H]3[C@@H](CCC4=CC(=O)CC[C@@H]43)[C@@H]1CC[C@@H]2O` [Nandrolone] (10 µM), for which, in test [1], the morphology score turned out to be 0.24. Further, the SARS-CoV-2 infection rate in test [2] was 89.5% (inactive).
For `COc1cc2ncnc(Nc3cccc(Br)c3)c2cc1OC` (10 µM), in that order: -0.238 and 104% (inactive).
Molecule `COc1ccc(S(=O)(=O)Nc2cc(Cl)cc(Cl)c2OC)cc1N1CCNCC1` (10 µM) had a morphology score in test [1] of 0.132. Further, the SARS-CoV-2 infection rate in test [2] is 97.5% (inactive).
Taken in the same sequence, the figures for `COc1cc(CCc2cc(NC(=O)c3ccc(N4CC(C)NC(C)C4)cc3)n[nH]2)cc(OC)c1` (stereo unspecified) (10 µM) were 0.373 and 79.5% (inactive).
For `NC(=O)NO` [hydroxyurea] (10 µM), in that order: 0.223 and 100% (inactive).
Taken in the same sequence, the figures for `COc1ccnc(C[S+]([O-])c2nc3cc(OC(F)F)ccc3[nH]2)c1OC` (stereo unspecified) [pantoprazole] (10 µM) were -0.142 and 104% (inactive).
Molecule `O=C1c2ccccc2C(Cc2ccnc(F)c2)(Cc2ccnc(F)c2)c2ccccc21` (10 µM) displayed a morphology score in test [1] of -0.17. Also, in test [2], the SARS-CoV-2 infection rate is 113% (inactive).
Taken in the same sequence, the figures for `N[C@@H](C(=O)O)c1ccc(C(=O)O)c(O)c1` (racemic) [4-carboxy-3-hydroxyphenylglycine-(RS)] (10 µM) were 0.126 and 101% (inactive).
Taken in the same sequence, the figures for `CCC(=O)c1cc(-c2ccc(Cl)cc2)n(-c2ccc(S(N)(=O)=O)cc2)c1C` (10 µM) were 0.104 and 102% (inactive).
For `C[C@H](Cn1cnc2c(N)ncnc21)OCP(=O)(O)O` [tenofovir] (10 µM), in that order: -0.0359 and 105% (inactive).
For the molecule `Cc1ccc(=O)n(-c2ccc(O)cc2)c1` (10 µM), the morphology score in test [1] is -0.0543. In test [2], the SARS-CoV-2 infection rate is 94.5% (inactive).
Taken in the same sequence, the figures for `N#C[C@@H]1C[C@@H]2C[C@@H]2N1C(=O)[C@@H](N)C12CC3CC(CC(O)(C3)C1)C2` (10 µM) were -0.0311 and 105% (inactive).
For `CC(=O)[C@]1(N)Cc2c(O)c3c(c(O)c2[C@@H](O[C@H]2C[C@H](O)[C@H](O)CO2)C1)C(=O)c1ccccc1C3=O` [amrubicin] (0.833333 µM), in that order: 0.065 and 92.5% (inactive).
In turn, `Cn1c(NCCN(CCO)CCCc2ccc([N+](=O)[O-])cc2)cc(=O)n(C)c1=O` [nifekalant] (10 µM) showed a morphology score in test [1] of -0.0636. The SARS-CoV-2 infection rate in test [2] is 120% (inactive).
Taken in the same sequence, the figures for `CC[N+](C)(CC)CCOC(=O)C1c2ccccc2Oc2ccccc21` [methantheline] (10 µM) were 0.0949 and 106% (inactive).
Taken in the same sequence, the figures for `CCCN(C/C=C/I)[C@H]1CCc2ccc(O)cc2C1` [7-hydroxy-PIPAT] (10 µM) were -0.0984 and 118% (inactive).
As to `CN(c1ncccc1CNc1nc(Nc2ccc3c(c2)CC(=O)N3)ncc1C(F)(F)F)S(C)(=O)=O` (0.833333 µM), the morphology score in test [1] is -0.119. In test [2], the SARS-CoV-2 infection rate was 106% (inactive).
Turning to `CCSc1ccc2c(c1)N(CCCN1CCN(C)CC1)c1ccccc1S2` [thiethylperazine] (10 µM), the morphology score in test [1] turned out to be 0.722. Moreover, in test [2], the SARS-CoV-2 infection rate is 29.5% (active).
For `O=C(O)c1cc(-c2ccccc2)nc2ccccc12` [cinchophen] (10 µM), in that order: 0.0922 and 104% (inactive).
For `C[C@]12C[C@H](O)[C@H]3[C@@H](CCC4=CC(=O)CC[C@@]43C)[C@@H]1CC[C@@H]2C(=O)CO` [corticosterone] (10 µM), in that order: 0.0999 and 110% (inactive).
In test [1], `O=C(NCCN1CCC2(CC1)C(=O)NCN2c1cccc(F)c1)c1ccc(F)c(F)c1` (10 µM) gave a morphology score of 0.259. Besides, in test [2], the SARS-CoV-2 infection rate is 75.5% (inactive).
For `CCCCCCCCCCCC1=C(O)C(=O)C=C(O)C1=O` [embelin] (10 µM), in that order: -0.0413 and 106% (inactive).
Taken in the same sequence, the figures for `N=C(N)NC(=O)c1nc(Cl)c(N)nc1N` [amiloride] (10 µM) were 0.1 and 98% (inactive).
For `C[C@@H]1C(=O)O[C@H]2C[C@@]34[C@H]5C[C@@H](C(C)(C)C)[C@]36[C@@H](OC(=O)[C@@H]6O)O[C@@]4(C(=O)O5)[C@]21O` [Ginkgolide A] (10 µM), in that order: -0.0141 and 114% (inactive).
`C=C[C@@H]1C[C@]1(NC(=O)[C@@H]1C[C@@H](Oc2ncc(OC)c3ccc(Cl)cc23)CN1C(=O)[C@@H](NC(=O)OC(C)(C)C)C(C)(C)C)C(=O)NS(=O)(=O)C1CC1` [asunaprevir] (10 µM) returned a morphology score in test [1] of 0.192. Moreover, the SARS-CoV-2 infection rate in test [2] was 85% (inactive).
Taken in the same sequence, the figures for `O=C1NCC2(CCN(CCc3ccccc3)CC2)O1` [fenspiride] (10 µM) were 0.208 and 101% (inactive).
For `O=C(NC(Cc1cc(=O)[nH]c2ccccc12)C(=O)O)c1ccc(Cl)cc1` (stereo unspecified) [rebamipide] (10 µM), in that order: 0.0758 and 104% (inactive).
For `CN(C)CCCC(=O)Nc1ccc(C(=O)Nc2cccc(Nc3ncc(Cl)c(-c4c[nH]c5ccccc45)n3)c2)cc1` (10 µM), in that order: 0.132 and 101% (inactive).
`O=C1CN=C(c2cccc(Br)c2)c2oc3ccccc3c2N1` (10 µM) gave a morphology score in test [1] of 0.0252. Moreover, the SARS-CoV-2 infection rate in test [2] is 95.5% (inactive).
Taken in the same sequence, the figures for `CCOC(=O)c1c(/C(C#N)=C\N)c2ccc(Cl)c(Cl)c2n1C` (10 µM) were -0.0335 and 105% (inactive).
Taken in the same sequence, the figures for `Cc1ccc(C(=O)Nc2ccc(Oc3cc4cnn(C)c4cc3-c3cn[nH]c3)c(F)c2)c(=O)n1-c1ccc(F)cc1` (0.833333 µM) were 0.172 and 106% (inactive).
For `CNC1CC(N)C(O)C(OC2OC(CO)C(O)C3OC4(OC(C(N)CO)C(O)C(O)C4O)OC23)C1O` (stereo unspecified) [Hygromycin B] (10 µM), in that order: 0.0213 and 86.5% (inactive).
`CCN(CC)c1ccc(/C=N/NC(=O)c2ccc(O)cc2)cc1` (10 µM) gave a morphology score in test [1] of -0.186. Moreover, in test [2], the SARS-CoV-2 infection rate was 107% (inactive).
Turning to `Nc1nc(Cl)nc2c1ncn2[C@@H]1O[C@H](CO)[C@@H](O)[C@@H]1F` [clofarabine] (0.833333 µM), the morphology score in test [1] stood at 0.11. For the same molecule, in test [2], the SARS-CoV-2 infection rate was 94.5% (inactive).
Taken in the same sequence, the figures for `CCCC(=O)O` [sodium-butyrate] (10 µM) were 0.0558 and 110% (inactive).
Taken in the same sequence, the figures for `O=c1[nH]c(=O)c2ccccc2o1` [carsalam] (10 µM) were 0.265 and 85% (inactive).
For `NCC(=O)N[C@@H](CCC(N)=O)C(=O)O` (10 µM), in that order: 0.0903 and 108% (inactive).
Consider `CC(C)(C)c1cc(C(C)(C)C)c2c(c1)C(O)(C(F)(F)F)C(=O)O2` (racemic) (10 µM), for which, in test [1], the morphology score amounted to 0.239. Moreover, the SARS-CoV-2 infection rate in test [2] is 95.5% (inactive).

These data come from the supplement of paper PMC13380429.
